Here are results for seven compounds from PubChem BioAssay (NCATS).

Unmarked numbers belong to inactive results. Records with an inconclusive call do not appear. Calls of active or inactive are those of the source. Unless noted, the call rests on the fitted dose curve; in most records, active means well fitted curve in the direction sought with a large enough effect; inconclusive means small, poorly fitted or top-dose-only effect, or another doubt; inactive means no such curve, though single readings can be large; an effect the other way counts as inactive or inconclusive. Where only a bound is given, the exact number is not on record here.

A short description of assay [1]: AP1 Signaling Pathway (AID 357; active means well fitted curve in either direction with a large enough effect, not every such curve was filed as active;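 further: ME-180 reporter cells stimulated with EGF at its EC50 level; on the % scale 0 is the no-effect control and ±100 the full control effect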). As to conditions: ME-180 AP-1-bla reporter, EGF-induced, beta-lactamase ratio, 5 h; at 7.69 µM (top of the series) unless noted. The method, boiled down: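 Modulation of EGF-driven AP-1 transcription was assessed with a beta-lactamase reporter in ME-180 cells. Compound and EC50 EGF were co-incubated 5 hours at 37 °C before 2.5-hour CCF4 loading at room temperature and dual-emission reading.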

Assay [2] concerns the target Cytochrome P450 1A2 (Homo sapiens) (UniProt P05177). Description: p450-cyp1a2 (AID 410; calls by dose curve; further: potency means the concentration at half of the fitted maximal effect). The gist of the method: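 20nM CYP1A2 with 100uM Luciferin-ME (at Km) in 100mM KPO4; compound preincubated 10 min, NADPH regeneration added, 60 min at room temperature. Luciferin quantified by luminescence after detection reagent; normalized to 57 uM furafylline.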
A short description of assay [3]: NFAT Signaling Pathway (AID 444; active means well fitted curve in either direction with a large enough effect, not every such curve was filed as active;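 further: carbachol stimulus at about its EC50 of 1 µM final; on the % scale 0 is the no-effect control and ±100 the full control effect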). Particulars: Jurkat NFAT-bla M1, carbachol, beta-lactamase ratio, 5 h; at 7.69 µM (top of the series) unless noted. The gist of the method: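 Read-out: CCF4 FRET ratio (460 nm/530 nm) after 1 h RT dye loading, used for %activity and AC50 from titration series. Cells: Jurkat NFAT-β-lactamase/M1 line, treated with compound plus 1 uM carbachol for 5 h, 37 °C.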

A short description of assay [4]: Stat Signaling Pathway (AID 446; active means well fitted curve in either direction with a large enough effect, not every such curve was filed as active;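 further: ME-180 cervical cancer cells given 40 pM IL-6 alongside compound; SIE-controlled beta-lactamase reporter measured as 460/530 nm FRET emission ratio; on the % scale 0 is the no-effect control and ±100 the full control effect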). Particulars: ME-180 SIE beta-lactamase reporter, IL-6 stimulated, 5 h; at 7.69 µM (top of the series) unless noted. The method, boiled down: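 ME-180 cells carrying a SIE-driven beta-lactamase reporter are stimulated with 40 pM IL-6 for 5 h at 37C in the presence of compound. The 460/530 nm FRET substrate ratio is read after 2.5 h at RT. Data are normalised to 300 pM IL-6 and to 125 nM JAK inhibitor controls.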

Assay [5] deals with Glucocorticoid receptor (Homo sapiens) (UniProt P04150). Description: GR-GFP Redistribution (AID 450;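 active means compounds whose dose series gives a full or clear partial fitted curve of increased nuclear translocation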; further: potency means the concentration at half of the fitted maximal effect). As to conditions: U2OS GR-GFP nuclear translocation, laser cytometry, 2 h.
For assay [6] the target is unchanged. Description: GR-EFC Redistribution (AID 451; calls by dose curve; further: potency means the concentration at half of the fitted maximal effect). Particulars: CHO-K1 GR-EFC translocation, beta-gal luminescence, 2 h. The gist of the method:
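Translocation of GR-ED fusion to nuclear EA restores b-gal, read by luminescence after 1 h room-temperature detection. Engineered CHO-K1 biosensor cells, 1,000/well, exposed 2 h at 37 C to titrations up to 46 uM final.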

Assay [7] concerns the target Mitogen-activated protein kinase 10 (Mus musculus) (UniProt Q61831). Description: JNK3 AlphaScreen Assay (AID 530; active means well fitted curve in either direction with a large enough effect, not every such curve was filed as active;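 further: kinase came from lysate of stimulated human HepG2 cells; signal reports phosphorylation of biotinylated GST-cJun 1-79 at Ser73 with 10 µM ATP; on the % scale 0 is the no-effect control and ±100 the full control effect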). The method, boiled down:
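Compound titrations were preincubated 15 minutes at room temperature with substrate, antibody and pre-activated JNK3-containing HepG2 lysate. Reactions were started with 10 uM ATP and stopped with EDTA-containing bead buffer for AlphaScreen detection.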
A general note: In Alpha technology, singlet oxygen from a donor bead excites a nearby acceptor bead.

For assay [8], the target named is 3',5'-cyclic-AMP phosphodiesterase 4B (Homo sapiens) (UniProt Q07343). Description: qHTS Assay for Inhibitors of PDE-IV (AID 607; active means well fitted activation curve with a large enough effect in the main read-out, with a control signal flat, not every such curve was filed as active; further: % of control where 0% means no effect). The gist of the method: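 HEK293 ACTOne cells with CNG channel (1000/well), endogenous PDE4; membrane potential dye, compounds up to 22.9 uM final. Fluorescence Ex 535/Em 590; RO 20-1724 (100 uM final) as reference.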
For assay [9], the target named is Cytochrome P450 3A4 (Homo sapiens) (UniProt P08684). Description: qHTS Assay for Activators of Cytochrome P450 3A4 (AID 885). Further: nearly all actives have a fitted effect of over 65% in size. The method, boiled down: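 Human CYP3A4 (20 nM) with Luciferin-PPXE at 25 uM (its KM) in 200 mM KPO4; 10 min compound preincubation, then NADPH regeneration and 60 min reaction at RT. Luciferin read by luminescence; normalized to 57 uM ketoconazole full inhibition.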
(In general: Quantitative high-throughput screening tests each substance at several concentrations.)

A short description of assay [10]: qHTS Assay for Identification of Small Molecule Agonists for Hypoxia Response Element Signaling Pathway (AID 914; active means well fitted activation curve with a large enough effect in the signal ratio, with a control signal flat, not every such curve was filed as active; the % refers to the signal ratio; further: % of control where 0% means no effect). Particulars: ME-180 (cervical carcinoma) HRE-bla reporter, beta-lactamase ratio, CoCl2, 17 h; activation: active compounds read high. The gist of the method:
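Cells were plated overnight, pin-dosed with compound in a titration series, co-stimulated with EC50 CoCl2 and incubated 17 hours at 37 degrees Celsius. CCF4 substrate was then loaded, and AC50 values came from the 460nm/530nm ratio.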

Assay [11] has as its target Dual specificity protein kinase CLK4 (Homo sapiens) (UniProt Q9HAZ1). Description: qHTS Assay for Inhibitors of CDC-like Kinase 4 (ADP-FP Assay) (AID 1795). Further: nearly all actives have a fitted effect of over 60% in size. Further: potency means the concentration at half of the fitted maximal effect. The method, boiled down:
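Clk4 6.25 nM; RS peptide 100 uM; ATP 1 uM; 25 mM Tris pH 7.5, 10 mM MgCl2; 1 h reaction. ADP detected via antibody/orange tracer FP displacement; TG003 positive control.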

Assay [12] deals with Ubiquitin carboxyl-terminal hydrolase 1 (Homo sapiens) (UniProt O94782). Description: Inhibitors of USP1/UAF1: Pilot qHTS (AID 504865).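 Further: rhodamine fluorescence freed from ubiquitin-rhodamine substrate followed over time; top concentration of the series differs between compounds; on the % scale 0 is the no-effect control and ±100 the full control effect; nearly all actives have a fitted effect of over 35% in size.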 The gist of the method:
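In 50mM HEPES pH 7.8 containing 0.5mM EDTA, 1mM TCEP, 0.1 mg/ml BSA and 0.01% Tween-20, 1nM USP1/UAF1 is exposed to compound for 15 min, then Ub-Rho (150nM final) is added and fluorescence is read over time.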

Assay [13] can be described thus: Primary qHTS for small molecule stabilizers of the endoplasmic reticulum resident proteome: Secreted ER Calcium Modulated Protein (SERCaMP) assay (AID 1508630). Further: on the % scale 0 is the no-effect control and ±100 the full control effect. The gist of the method: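 GLuc-SERCaMP-expressing SH-SY5Y cells, pretreated 16 h with compound, are challenged with thapsigargin to empty ER calcium stores; after 4 h, coelenterazine is added directly to the medium and luminescence is imaged.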

Assay [14] addresses Lysosomal acid glucosylceramidase (Homo sapiens) (UniProt P04062). Description: Glucocerebrosidase-p2 (AID 348; in the data active means potency below about 10 µM; further: potency means the concentration at half of the fitted maximal effect). Particulars: purified GBA, blue fluorogenic substrate, 40 min. The method, boiled down: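 Compounds titrated from 0.6 nM upwards against 0.2 nM enzyme in pH 5.9 citric acid/KH2PO4, taurocholate, tween-20; blue fluorogenic substrate 80 uM, 40 min room temperature, stopped and read Ex 365/Em 440 for AC50.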

The target of assay [15] is Cytochrome P450 3A4 (Homo sapiens) (UniProt P08684). Description: qHTS Assay for Inhibitors and Substrates of Cytochrome P450 3A4 (AID 884). Further: potency means the concentration at half of the fitted maximal effect; nearly all actives have a fitted effect of over 50% in size. The gist of the method: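 20 nM human CYP3A4 with 25 uM Luciferin-PPXE (at KM) in 200 mM KPO4, preincubated 10 min with compound; NADPH regeneration started a 60 min RT reaction. Luciferin detected by luminescence, normalized to 57 uM ketoconazole as full inhibition.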

For assay [16], the target named is Cytochrome P450 2C19 (Homo sapiens) (UniProt P33261). Description: qHTS Assay for Inhibitors and Substrates of Cytochrome P450 2C19 (AID 899). Further: potency means the concentration at half of the fitted maximal effect; nearly all actives have a fitted effect of over 60% in size. The method, boiled down:
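5nM enzyme + 10uM Luciferin-H EGE (=KM), 50mM KPO4; cpd pin-transferred, 10 min 37C; NADPH regen, 60 min 37C; stopped w/ luciferin detection reagent, 20 min; luminescence. Normalized to 57uM ketoconazole (AC100).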

Chain of Ubiquitin carboxyl-terminal hydrolase 1 (Homo sapiens) (O94782 whole entry, looked up): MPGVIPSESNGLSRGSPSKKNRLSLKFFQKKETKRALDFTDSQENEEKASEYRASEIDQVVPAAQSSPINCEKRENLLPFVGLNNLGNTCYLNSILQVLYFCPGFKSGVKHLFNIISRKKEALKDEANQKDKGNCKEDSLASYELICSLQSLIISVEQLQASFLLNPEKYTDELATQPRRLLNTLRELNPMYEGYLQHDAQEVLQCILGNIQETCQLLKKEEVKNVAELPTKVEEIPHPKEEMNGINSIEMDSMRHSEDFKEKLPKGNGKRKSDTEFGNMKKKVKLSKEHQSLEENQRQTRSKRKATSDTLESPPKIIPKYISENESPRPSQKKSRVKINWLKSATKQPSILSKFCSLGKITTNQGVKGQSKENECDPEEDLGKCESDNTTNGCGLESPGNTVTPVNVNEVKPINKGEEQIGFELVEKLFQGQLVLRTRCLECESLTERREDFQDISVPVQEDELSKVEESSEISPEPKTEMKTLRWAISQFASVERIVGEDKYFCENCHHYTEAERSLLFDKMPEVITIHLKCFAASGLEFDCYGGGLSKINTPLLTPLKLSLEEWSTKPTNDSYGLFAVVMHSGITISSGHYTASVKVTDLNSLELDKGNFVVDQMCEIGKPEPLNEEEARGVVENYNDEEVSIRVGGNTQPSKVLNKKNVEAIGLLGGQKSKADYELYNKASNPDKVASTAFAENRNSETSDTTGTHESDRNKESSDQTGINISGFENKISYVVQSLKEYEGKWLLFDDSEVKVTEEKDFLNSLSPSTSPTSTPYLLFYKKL
Chain of Cytochrome P450 3A4 (Homo sapiens) (P08684 whole entry, looked up): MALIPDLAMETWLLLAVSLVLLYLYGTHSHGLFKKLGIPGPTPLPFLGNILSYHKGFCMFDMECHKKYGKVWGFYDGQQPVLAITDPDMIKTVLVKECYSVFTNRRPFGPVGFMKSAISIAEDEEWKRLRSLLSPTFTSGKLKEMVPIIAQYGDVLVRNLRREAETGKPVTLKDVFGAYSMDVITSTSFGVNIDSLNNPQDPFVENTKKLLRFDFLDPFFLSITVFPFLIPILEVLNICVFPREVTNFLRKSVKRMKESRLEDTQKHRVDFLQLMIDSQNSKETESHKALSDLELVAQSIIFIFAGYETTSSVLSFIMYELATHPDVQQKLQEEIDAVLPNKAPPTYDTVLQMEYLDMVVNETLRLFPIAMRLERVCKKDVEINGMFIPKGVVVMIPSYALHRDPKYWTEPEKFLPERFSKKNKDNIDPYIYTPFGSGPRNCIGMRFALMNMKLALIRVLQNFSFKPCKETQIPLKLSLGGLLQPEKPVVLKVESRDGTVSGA
Chain of Lysosomal acid glucosylceramidase (Homo sapiens) (P04062 whole entry, looked up): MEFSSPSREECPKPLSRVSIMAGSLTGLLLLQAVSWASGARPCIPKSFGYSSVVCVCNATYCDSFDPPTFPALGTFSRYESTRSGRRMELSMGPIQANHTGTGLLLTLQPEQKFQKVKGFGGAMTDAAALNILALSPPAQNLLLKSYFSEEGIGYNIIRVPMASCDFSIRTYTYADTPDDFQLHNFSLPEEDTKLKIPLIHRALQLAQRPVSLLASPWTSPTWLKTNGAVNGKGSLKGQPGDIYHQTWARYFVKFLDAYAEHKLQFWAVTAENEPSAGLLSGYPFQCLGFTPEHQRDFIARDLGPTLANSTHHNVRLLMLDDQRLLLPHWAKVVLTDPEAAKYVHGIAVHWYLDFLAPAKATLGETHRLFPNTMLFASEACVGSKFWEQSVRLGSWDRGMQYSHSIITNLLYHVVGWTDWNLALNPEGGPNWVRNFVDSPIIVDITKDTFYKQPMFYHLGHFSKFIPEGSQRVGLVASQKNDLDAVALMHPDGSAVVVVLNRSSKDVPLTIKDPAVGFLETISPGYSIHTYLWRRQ
Chain of 3',5'-cyclic-AMP phosphodiesterase 4B (Homo sapiens) (Q07343 whole entry, looked up): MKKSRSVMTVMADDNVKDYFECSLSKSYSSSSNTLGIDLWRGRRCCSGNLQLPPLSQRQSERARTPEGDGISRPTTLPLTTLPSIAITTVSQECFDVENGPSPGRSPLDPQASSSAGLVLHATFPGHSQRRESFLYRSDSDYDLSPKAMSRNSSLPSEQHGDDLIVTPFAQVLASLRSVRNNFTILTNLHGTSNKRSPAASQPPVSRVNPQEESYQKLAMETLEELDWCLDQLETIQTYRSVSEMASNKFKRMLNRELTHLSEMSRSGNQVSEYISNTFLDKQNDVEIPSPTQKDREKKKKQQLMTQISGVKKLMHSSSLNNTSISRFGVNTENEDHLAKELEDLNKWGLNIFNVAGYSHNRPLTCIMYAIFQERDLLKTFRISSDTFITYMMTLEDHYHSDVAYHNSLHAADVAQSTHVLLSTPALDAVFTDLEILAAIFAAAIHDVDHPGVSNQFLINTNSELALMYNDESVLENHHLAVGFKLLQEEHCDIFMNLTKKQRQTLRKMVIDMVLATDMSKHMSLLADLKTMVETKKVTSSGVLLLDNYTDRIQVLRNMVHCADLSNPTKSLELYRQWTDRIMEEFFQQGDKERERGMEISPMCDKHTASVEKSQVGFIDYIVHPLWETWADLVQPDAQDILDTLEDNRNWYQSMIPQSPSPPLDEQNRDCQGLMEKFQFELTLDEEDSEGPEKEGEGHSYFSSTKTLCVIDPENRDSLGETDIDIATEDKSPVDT
Chain of Cytochrome P450 1A2 (Homo sapiens) (P05177 whole entry, looked up): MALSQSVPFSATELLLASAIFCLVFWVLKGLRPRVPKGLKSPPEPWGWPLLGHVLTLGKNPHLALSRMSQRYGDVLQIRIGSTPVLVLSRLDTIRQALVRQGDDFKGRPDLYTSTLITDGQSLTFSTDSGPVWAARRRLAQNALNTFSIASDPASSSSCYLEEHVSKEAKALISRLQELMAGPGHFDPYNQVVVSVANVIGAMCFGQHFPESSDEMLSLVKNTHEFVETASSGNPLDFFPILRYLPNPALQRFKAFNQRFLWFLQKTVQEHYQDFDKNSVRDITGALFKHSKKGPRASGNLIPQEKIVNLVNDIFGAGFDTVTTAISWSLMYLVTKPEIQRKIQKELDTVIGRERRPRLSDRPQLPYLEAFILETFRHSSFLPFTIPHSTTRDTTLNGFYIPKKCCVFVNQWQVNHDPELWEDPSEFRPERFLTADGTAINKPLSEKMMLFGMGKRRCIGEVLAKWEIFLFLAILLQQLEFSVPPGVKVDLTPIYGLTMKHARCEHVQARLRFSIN
Chain of Dual specificity protein kinase CLK4 (Homo sapiens) (Q9HAZ1 whole entry, looked up): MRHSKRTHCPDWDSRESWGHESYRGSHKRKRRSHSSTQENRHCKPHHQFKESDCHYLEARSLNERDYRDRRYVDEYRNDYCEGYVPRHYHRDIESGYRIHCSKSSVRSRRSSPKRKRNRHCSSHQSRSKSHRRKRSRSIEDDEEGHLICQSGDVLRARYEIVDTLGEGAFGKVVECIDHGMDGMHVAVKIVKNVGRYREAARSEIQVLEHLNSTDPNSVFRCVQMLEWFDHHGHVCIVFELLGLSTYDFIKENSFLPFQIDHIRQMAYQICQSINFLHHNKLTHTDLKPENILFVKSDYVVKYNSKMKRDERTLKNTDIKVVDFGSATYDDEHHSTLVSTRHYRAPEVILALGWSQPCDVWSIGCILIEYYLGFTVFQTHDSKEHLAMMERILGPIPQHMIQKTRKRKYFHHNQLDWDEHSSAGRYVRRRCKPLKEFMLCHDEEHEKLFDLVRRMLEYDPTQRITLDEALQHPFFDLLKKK
Chain of Glucocorticoid receptor (Homo sapiens) (P04150 whole entry, looked up): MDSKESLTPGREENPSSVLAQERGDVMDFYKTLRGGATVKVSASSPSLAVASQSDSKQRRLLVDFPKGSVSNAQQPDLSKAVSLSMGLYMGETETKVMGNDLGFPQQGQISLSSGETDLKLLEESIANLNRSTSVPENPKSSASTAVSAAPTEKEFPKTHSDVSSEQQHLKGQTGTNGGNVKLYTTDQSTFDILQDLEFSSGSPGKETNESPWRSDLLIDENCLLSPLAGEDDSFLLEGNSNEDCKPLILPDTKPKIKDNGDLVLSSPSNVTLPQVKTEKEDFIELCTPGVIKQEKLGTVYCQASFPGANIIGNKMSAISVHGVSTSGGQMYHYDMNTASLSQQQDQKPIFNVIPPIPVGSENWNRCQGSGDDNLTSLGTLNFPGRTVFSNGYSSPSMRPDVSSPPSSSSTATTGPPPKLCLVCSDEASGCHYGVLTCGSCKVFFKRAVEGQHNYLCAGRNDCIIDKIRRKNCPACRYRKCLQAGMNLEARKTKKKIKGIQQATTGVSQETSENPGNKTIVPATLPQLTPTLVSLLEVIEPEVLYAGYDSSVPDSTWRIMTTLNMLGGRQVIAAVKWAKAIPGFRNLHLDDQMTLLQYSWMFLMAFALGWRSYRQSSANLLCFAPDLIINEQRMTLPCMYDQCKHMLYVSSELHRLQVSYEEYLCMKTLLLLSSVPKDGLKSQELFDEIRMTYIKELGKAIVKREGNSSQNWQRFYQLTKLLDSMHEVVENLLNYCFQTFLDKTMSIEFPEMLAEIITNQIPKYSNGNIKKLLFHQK
Chain of Cytochrome P450 2C19 (Homo sapiens) (P33261 whole entry, looked up): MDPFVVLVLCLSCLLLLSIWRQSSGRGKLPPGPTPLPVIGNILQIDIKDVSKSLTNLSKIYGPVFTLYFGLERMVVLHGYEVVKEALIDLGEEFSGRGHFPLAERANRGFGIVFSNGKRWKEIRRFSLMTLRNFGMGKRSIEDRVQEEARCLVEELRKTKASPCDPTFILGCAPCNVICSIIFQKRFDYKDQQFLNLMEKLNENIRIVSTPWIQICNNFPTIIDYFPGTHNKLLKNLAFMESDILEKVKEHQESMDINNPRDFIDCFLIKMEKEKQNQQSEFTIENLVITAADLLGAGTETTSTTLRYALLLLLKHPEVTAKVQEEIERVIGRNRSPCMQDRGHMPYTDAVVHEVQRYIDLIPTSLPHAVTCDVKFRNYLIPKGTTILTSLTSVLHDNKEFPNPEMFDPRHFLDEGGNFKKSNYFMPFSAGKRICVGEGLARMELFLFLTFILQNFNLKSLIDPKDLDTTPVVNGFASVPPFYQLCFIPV

Turning to `COc1ccc2[nH]cc(CCNc3ncncc3-c3ccc(C(=O)N(C)C)cc3)c2c1`, the results for the activity change, negative = inhibition in assay [1] and in assay [3] were -13.2% and 5.64%, respectively. Moreover, the Potency in assay [2] was 20 µM (active); in assay [5] it was > 46 µM; in assay [6], > 46 µM. In addition, in assay [4], the activity, negative = inhibition was 4.62%. In addition, the Potency entry in assay [7], in assay [8], in assay [9], in assay [11] and in [12] was “inactive” each time. Further, in assay [10], the activation is 11.5%. The outcome in [13] was inactive.
For the compound `CN(C)C(=O)c1ccc(-c2ccc3ncnc(N(C)Cc4ccco4)c3c2)cc1`, the Potency was > 11.4 µM in [14], > 46 µM in assay [5], > 46 µM in assay [6] and 7.08 µM (active) in assay [11]. The activity change, negative = inhibition in [3] was 8.43%. Also, the activity, negative = inhibition in assay [4] is -9.98%. The Potency result in assay [7] and in [12] was “inactive” in each case. Besides, the outcome in [13] was inactive.
Turning to `CN(C)C(=O)c1ccc(-c2ccc3ncnc(Nc4ccccc4)c3c2)cc1`, the Potency was > 11.4 µM in assay [14], 15.8 µM (active) in [2], > 46 µM in assay [5] and > 46 µM in assay [6]. Besides, in assay [4], the activity, negative = inhibition is 0.91%. Besides, the Potency result in [7], in assay [8], in assay [9], in assay [11] and in [12] was “inactive” in each case. For the same compound, the result in assay [13] was inactive.
Consider `Cc1noc(C)c1-c1nc(N(C)C)c2ccccc2n1`, for which the Potency in assay [14] is > 11.4 µM; in assay [2], 0.0398 µM (active); in assay [5] it was > 46 µM; in assay [6], > 46 µM. For the same compound, the activity change, negative = inhibition in assay [3] was 3.94%. Moreover, the activity, negative = inhibition in [4] was 4.14%. For the same compound, the Potency result in assay [7], in assay [8], in [9], in assay [11] and in assay [12] was “inactive” throughout. Further, the result in assay [13] was inactive.
`CCC(=O)O[C@@H]1CC(=O)O[C@H](C)C/C=C/C=C/[C@@H](O)[C@H](C)C[C@H](CC=O)[C@H](OC2O[C@H](C)[C@@H](O[C@H]3C[C@@](C)(O)[C@@H](OC(=O)CC)[C@H](C)O3)[C@H](N(C)C)[C@H]2O)[C@H]1OC` (some centres not stated): in assay [13], the result was inactive.
`COc1cccc(-c2cncnc2NCc2cnc(C)cn2)c1`: the Potency was > 11.4 µM in assay [14]; 12.6 µM (active) in [2]; > 46 µM in assay [5]; > 46 µM in [6]; 1.58 µM (active) in assay [15]. The activity change, negative = inhibition was -11.3% in assay [1] and 8.15% in [3]. Besides, the activity, negative = inhibition in assay [4] is 7.19%. Further, the Potency entry in [7], in [8], in assay [9] and in assay [12] was “inactive” throughout. In addition, in assay [13], the result was inactive.
On to `c1ccc(Nc2ncncc2-c2ccc3c(c2)OCO3)cc1`, for which the Potency in assay [14] is > 11.4 µM; in assay [2] it was 0.316 µM (active); in [5], > 46 µM; in [6] it was > 46 µM; in [15], 0.794 µM (active); in assay [16], 0.251 µM (active). Moreover, the activity change, negative = inhibition was -19.3% in [1] and 9.45% in assay [3]. Besides, the activity, negative = inhibition in [4] was -14.2%. Further, the Potency result in [7], in assay [9] and in assay [12] was “inactive” each time. For the same compound, the outcome in [13] was inactive.
